Coupling enz: inhibits coupling enzyme system, counter-screen for aldolase hits; coupling enzyme system counterscreen, AmpLite Red fluorescence; activity change, negative = inhibition, % at 58.2 µM, hits read low; actives 0.67% (n = 290,000); AID 2472; in the data active = activity change below about -30%
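Counterscreen of the coupled detection system alone, without aldolase: glyceraldehyde-3-phosphate coupling enzymes plus AmpLite Red readout. Compounds at 57.5 uM final, 10 min RT preincubation, 20 min RT reaction, fluorescence 525/598 nm.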
Tau fibril FP: inhibitors of human tau fibril formation | AID 1468 | P10636 | Potency, µM (highest dose often 57.7 µM), for the others: top-dose activity, negative = inhibition, most hits filed as inhibitors | K18 P301L tau heparin fibrillization, Alexa594 FP, 6 h | actives 0.39% (n = 280,000); also: potency is read from the fitted curve at half-maximal effect; nearly all actives have a fitted effect of over 55% in size
Target sequence (P10636 561-689 P618L limits assumed): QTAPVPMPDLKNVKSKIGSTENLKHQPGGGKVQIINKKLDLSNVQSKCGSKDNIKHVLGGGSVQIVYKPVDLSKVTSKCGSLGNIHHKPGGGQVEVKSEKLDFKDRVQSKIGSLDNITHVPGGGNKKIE
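Human tau K18 […] P301L fragment, 15 uM unlabeled plus 0.24 uM Alexa 594-labeled tau (final), with compound and 20 uM heparin in 100 mM sodium acetate pH 7; 6 hr at 37 C, then Alexa 594 FP read.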
Sfp PPTase inh: inhibitors of Bacillus subtilis Sfp phosphopantetheinyl transferase; Q9F4F7; Biochemical Sfp PPTase activity, qHTS; actives 3.5% (n = 310,000); Potency, µM, without a hit: largest response in the series, negative = inhibition, most hits filed as inhibitors;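 also: the enzyme is Sfp with the accession as filed and its product quenches rhodamine fluorescence; potency is read from the fitted curve at half-maximal effect; 0% = enzyme reaction without inhibitor and -100% = no enzyme wells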
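Step 1, compound plus 15 nM Sfp-PPTase, 15 min, room temperature. Step 2, add rhodamine-CoA (5 uM) and BHQ-2-YbbR (12.5 uM). Step 3, read 525/598 nm fluorescence at 0 and 30 min.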
Tau fluor counter: counter-screen for tau fibril formation inhibitors | Potency, µM (doses to about 57.7 µM), without a hit: at the highest dose activity change, negative = decrease | AID 1463 | tau K18 P301L Alexa594 fluorescence, heparin fibrillization | actives 0.93% (n = 280,000); also: potency is read from the fitted curve at half-maximal effect; nearly all actives have a fitted effect of over 55% in size
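Human tau K18 P301L (15 uM unlabeled, 0.24 uM Alexa 594-labeled) in 100 mM sodium acetate pH 7 with 20 uM heparin, 6 hr at 37 C. ThT 30 uM added, 1 hr ambient; Alexa 594 FP and total fluorescence read at 555/632 nm.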
G9a inh: G9a (human) methyltransferase inhibition. G9a H3K9 monomethylation, AlphaScreen, 2 h. Potency, µM (doses to about 102 µM), for inactives: top-dose activity, negative = inhibition, hits mostly inhibitors. actives 8.8% (n = 350,000); also: potency is read from the fitted curve at half-maximal effect; nearly all actives have a fitted effect of over 75% in size
Target sequence (Q96KQ7 913-1193 limits assumed): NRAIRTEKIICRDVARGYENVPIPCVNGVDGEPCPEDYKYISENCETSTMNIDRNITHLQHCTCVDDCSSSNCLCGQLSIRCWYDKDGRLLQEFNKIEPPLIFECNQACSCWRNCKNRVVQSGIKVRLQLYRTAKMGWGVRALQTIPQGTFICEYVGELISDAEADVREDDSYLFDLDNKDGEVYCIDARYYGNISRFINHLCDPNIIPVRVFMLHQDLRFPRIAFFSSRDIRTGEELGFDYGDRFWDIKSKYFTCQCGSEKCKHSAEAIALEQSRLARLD
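Compounds were preincubated with 20 nM G9a for 15 min, after which biotinylated H3K9 peptide (500 nM) and SAM (20 uM) started a 2 h room-temperature reaction. Monomethylated product was quantified by antibody-based AlphaScreen chemiluminescence.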
Tau fibril ThT: tau fibrillization inhibition (ThT binding); recombinant tau K18 P301L (four-repeat tau fragment), heparin-induced fibrillization, ThT fluorescence; Potency, µM (titrated, usually from 57.4 µM), inactives show at the top dose activity, negative = inhibition, hits mostly inhibitors; AID 1460; actives 2.1% (n = 270,000); also: potency is read from the fitted curve at half-maximal effect; nearly all actives have a fitted effect of over 55% in size
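Aggregation was driven by heparin (20 uM final) acting on recombinant tau […] bearing P301L in 100 mM sodium acetate pH 7; fibrils were detected with Thioflavin T.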
The depositor's hits bear a star; u = inconclusive; x = no result shown; ! = not active in a repeat; [ ] = dose if it differs, or a comment. Sampled rows, rich in hits. Any-hit rate of the full collection: about 11%. Unless noted, calls follow the shape of the dose curve; as a rule, active = well fitted curve in the direction sought with a large enough effect; inconclusive = small, poorly fitted or top-dose-only effect, or another doubt; inactive = no such curve, though single readings can be large; an effect the other way counts as inactive or inconclusive. Unless noted, % is scaled to controls: 0 for no effect and ±100 for the full control effect.

SMILES | Coupling enz | Tau fibril FP | Sfp PPTase inh | Tau fluor counter | G9a inh | Tau fibril ThT
COc1ccc(OCC#CCn2ccnc2)cc1 | 3 | 0% | u | -5% | 7.1µM* | -9%
CN(CCOC(=O)/C=C/c1ccco1)Cc1ccccc1 | 0 | -10% | 20µM* | -20% | 14µM* | u
COc1cccc(-c2nc(CS(=O)CC(=O)NCCCOC(C)C)c(C)o2)c1 (stereo not given) | -2 | 4% | 11% | -1% | 45µM* | -8%
Cc1cc2nn(-c3ccc(Cl)cc3)nc2cc1N | 1 | x | -19% | x | 13µM* | x
N#C/C(=C/c1ccc(Sc2nc3ccccc3[nH]2)o1)c1cccc(F)c1 | -6 | 6% | 11% | 4% | u | u
COc1cccc(/C=C2\SC(=S)N(CCC(=O)N3CCCCC3CCO)C2=O)c1 (stereo not given) | -1 | x | -26% | x | 56µM* | x
CCN(CC)S(=O)(=O)c1ccc(C(=O)NCc2ccc3[nH]c4c(c3c2)CCCC4)cc1 | -3 | 13% | 5% | u | u | -12%
Fc1ccc(-[n+]2nc(Nc3ccccc3)sc2-c2c3ccccc3cc3ccccc23)cc1 | -31* | x | 45µM* | x | 11µM* | x
O=C(CSc1nc2c(sc3ccccc32)c(=O)n1CCCN1CCCC1)NCC1CCCO1 (stereo not given) | -2 | 0% | -19% | -4% | 56µM* | -1%
O=C(CSc1nc2ccc(NC(=O)CSc3nnnn3Cc3ccccc3)cc2s1)Nc1ccccc1 | -3 | u | -6% | u | u | -10%
COc1ccccc1N1CCN(c2ccc([N+](=O)[O-])cc2Cl)CC1 | 0 | 1% | -5% | u | 3.2µM* | 8.9µM*
O=S(=O)(CCOc1ccccc1)N1CCOCC1 | 1 | 2% | 2% | 2% | 79µM* | 2%
Cc1cc(C)c2cc(C(O)c3nnnn3Cc3ccccc3)c(=O)[nH]c2c1 (stereo not given) | -5 | -2% | -4% | 5% | u | -5%
Cc1[nH]c2ccccc2c1/C=N/n1cnnc1 | -1 | 1% | 1% | 3% | 8%[59 µM] | -1%
Cc1ccc(-n2sc3ccccc3c2=O)cc1S(=O)(=O)N1CCCCC1 | 3 | 32µM* | 1.6µM* | -19% | 0.89µM* | 16µM*
CC(=O)Oc1cccc(/C=C2\C=C(c3ccc(C)cc3)OC2=O)c1 | 1 | -8% | -22% | -15% | u | u
COc1ccccc1NC(=O)c1cccc(S(=O)(=O)N2CCCCCC2)c1 | x | -6% | x | -23% | -7%[59 µM] | -10%
O=C(CSc1ccc(-c2cccnc2)nn1)c1ccc([N+](=O)[O-])cc1 | 1 | -5% | -30% | u | 22µM* | 14µM*
Cc1[nH]c2ccccc2c1-c1nc(N)sc1C | -1 | x | -1% | x | 71µM* | x
Cc1cc(C)cc(NC2=C(c3ccccc3)C(=O)c3ccccc32)c1 | x | 4% | x | 7.9µM*[quencher] | 8.9µM* | u
O=C(Nc1ccc(S(=O)(=O)N2CCOCC2)cc1)c1ccc2c(c1)S(=O)(=O)c1ccccc1C2=O | 4 | 13% | 21% | -27% | 1%[12.7 µM] | -1%
COc1cccc(OC)c1C(=O)NC(=S)Nc1ccc2c(c1)C(=O)N(C)C2=O | 2 | 0% | -7% | 7% | u | 12%
Cc1nn(-c2ccc(Cl)nn2)c(=O)c2ccccc12 | 1 | -13% | 7% | 0% | 2% | 3%
COc1cc2ncc(S(=O)(=O)c3ccccc3)c(N3CCCC(C)C3)c2cc1OC (stereo not given) | -6 | x | -23% | x | u | x
Cc1csc(NC(=O)c2ccco2)c1C(=O)c1ccccc1 | 1 | -9% | 18% | u | -6% | x
SMILES | Coupling enz | Tau fibril FP | Sfp PPTase inh | Tau fluor counter | G9a inh | Tau fibril ThT
CC1=NN2C(=N)/C(=C\c3cc(C)n(-c4cccc(C)c4)c3C)C(=O)N=C2S1 | 14 | -1% | -18% | -4% | -8% | u
COc1ccc(NS(=O)(=O)c2ccc(N3CCCC3)c(NC(=S)Nc3ccc(SC(F)F)cc3)c2)cc1 | 1 | 1% | 18µM* | u | u | u
Cc1ccc(OCCCN(C)C)c(Br)c1 | 3 | -5% | 1% | -2% | u | -8%
CCOc1ccccc1NC(=O)CSc1nc2ccccc2c(=O)n1CC1CCCO1 (stereo not given) | 10 | x | u | x | 4.5µM* | x
CC(Sc1nnc(-c2ccc(O)cc2)o1)C(=O)Nc1cccc2ccccc12 (stereo not given) | 1 | -12% | -12% | -30% | 13µM* | -8%
Nc1nc(NCc2ccco2)nc(Nc2ccccc2)c1[N+](=O)[O-] | -2 | -10% | 0% | -13% | x | 0%
S=c1[nH]nc(-c2ccco2)n1/N=C/c1ccccc1Cl | 1 | 2% | u | 4% | 1.4µM* | 9%
S=C(NCc1ccc(Cl)cc1)Nc1ccccc1Cl | -1 | -3% | 4% | -2% | 29%[59 µM] | 4%
Cc1ccc(C(=O)C[n+]2ccc(Cc3ccccc3)cc2)cc1 | -5 | -3% | 11% | 4% | 45µM* | -8%
COc1ccc2c(c1)c1c(c(=O)n(Cc3ccccc3)c(=O)n1Cc1cccc(Cl)c1)n2C | x | -14% | x | -16% | 18%[59 µM] | -3%
CCCc1nc2c(=O)n(C)c(=O)nc-2n(C)n1 | -74* | u | 10% | -7% | 0% | 14µM*
O=C(NN=C1C2CC3CC1CC(Cl)(C3)C2)c1cccs1 | 1 | 0% | -6% | 4% | -47% | 8%
O=C1C2C3c4ccccc4C(c4ccccc43)C2C(=O)N1Cc1ccco1 (stereo not given) | 1 | 3% | 45µM* | 6% | u | 8%
CCc1nnc(NC(=O)c2c(-c3ccccc3)noc2C)s1 | 1 | x | -8% | x | -11% | x
COc1ccccc1N1CCN(C(c2ccccn2)c2nnnn2C2CCCCC2)CC1 (stereo not given) | 1 | 8% | 7% | -11% | -45%[59 µM] | -14%
Cc1ccc(CN2CCN(c3cccc4[nH]ccc34)CC2)cc1 | -5 | x | -2% | x | u | x
Cc1n[nH]c(=O)c2c(NC(=O)CSc3nnc(C4CC4)n3C)oc(C)c12 | x | x | x | x | 40µM* | x
COc1cc(-c2nc3sccn3c2Nc2c(C)cccc2C)ccc1O | x | 22µM* | x | u | 8%[59 µM] | 16µM*
Cc1ccc(S(=O)(=O)Nc2cc3c(cc2N2CCOCC2)n(C)c(=O)n3C)cc1 | x | -7% | x | -9% | u | -12%
Cc1ccc(-c2nc3ccccn3c2Nc2ccccc2)o1 | 0 | 15% | 20µM* | -22% | 50µM* | u
COC(=O)c1c(NC(=O)c2cccc([N+](=O)[O-])c2)sc(C(N)=O)c1C | 3 | 6% | 45µM* | -19% | x | u
Cc1ccc(Nc2nc(N)c([N+](=O)[O-])c(NCc3ccco3)n2)cc1 | 2 | u | -4% | u | 17%[59 µM] | u
